An excerpt weighted towards active compounds, which were near 3.2% of everything screened.
TcdB inh: inhibitors of Clostridioides difficile toxin B glycohydrolase | P18177 | TcdB glycohydrolase enzymatic assay, plate reader | inhibition, % at 9.99 µM | hit rate 0.24% among 350,000; in the data active means inhibition above about 10%
GDH-TPI inh: GDH-TPI coupled enzyme inhibition counter-screen | inhibition, % at 4.8 µM | GDH-TPI coupled enzyme counterscreen, NADH absorbance | hit rate 1.2% among 360,000; in the data active means inhibition above about 30%;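 further: 0% = DMSO wells and 100% = wells lacking the enzyme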
PrPC surface inh: cell surface PrPC inhibition, primary TR-FRET screen; TR-FRET read-out; P04156; hit rate 0.43% among 370,000; AID 720596; inhibition, % at 13.8 µM; in the data active means inhibition above about 24%; further: 0% = median of the test wells and 100% = reference compound wells
FBA Mtb inh: inhibits M. tuberculosis FBA enzyme; P9WQA3; purified M. tuberculosis FBA, fluorescence read-out; inhibition, % at 1 µM; hit rate 2.3% among 360,000; AID 588726; in the data active means inhibition above about 27%;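 further: 0% = vehicle and 100% = reference inhibitor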
Y pestis TopoI: blocks Yersinia pestis topoisomerase I activity. activity, % at 10 µM. hit rate 0.064% among 360,000. Y. pestis Topo-I cleavage product accumulation, plate reader; in the data active means activity above about 50%, passing the limit was not always enough
* hit, by the source's call; nt = no result given; + = active, no number.

SMILES | TcdB inh | GDH-TPI inh | PrPC surface inh | FBA Mtb inh | Y pestis TopoI
O=C1CN(C(=O)COC(=O)c2ccco2)c2ccccc2N1 | 3 | -1 | 5 | -2 | -3
COc1ccc(-c2cn3nc(SCC(=O)NCC4CCCO4)ccc3n2)cc1 (stereo unspecified) | 4 | 24 | 1 | 128* | 4
CCN1[C@@H]2Cn3c(ccc(-c4ccc(F)cc4)c3=O)[C@H]1[C@@H](C(=O)Nc1nccs1)[C@@H]2CO | 0 | nt | nt | nt | nt
CCO[C@@H]1OC(C(=O)N2CCCC2)=C[C@H](c2ccccc2)[C@H]1CCCO | 0 | nt | nt | nt | nt
CCc1sc(C(=O)Nc2ccc3nc(C)sc3c2)cc1C | 0 | 4 | 10 | 2 | 3
COc1ccc(NS(=O)(=O)c2cc(N=Nc3c(O)[nH]c(=O)[nH]c3=O)ccc2Cl)cc1 | 11* | 25 | -39 | -4 | 2
CC1(C)CC(=O)C=C(c2ccc3[nH]ccc3c2)C1 | 0 | 34* | 2 | -2 | 9
CCN(CC)CC(=O)N1N=C(c2cccs2)CC1c1ccco1 (stereo unspecified) | nt | 15 | -6 | 2 | 1
CN(Cc1ccccc1)C1=CC(=[N+]2CCCC2)CC(C)(C)C1 | 1 | 52* | 18 | -2 | 1
CN(C)c1ccc(NC(=O)Nc2ccc3c(c2)c(=O)n(C)n3Cc2ccc(Cl)cc2)cc1 | -3 | 11 | 17 | 7 | -3
CCCCNC(=O)CC1S/C(=N/N=C/c2ccc(OC)cc2)NC1=O (stereo unspecified) | 1 | 33* | -2 | -2 | 4
Cc1nc(Nc2ccc(S(N)(=O)=O)cc2)sc1C(=O)Nc1ccccc1 | 2 | 35* | 19 | 0 | -6
CO[C@@H]1CN(C)C(=O)c2ccc(NC(C)=O)cc2OC[C@H](C)N(S(=O)(=O)c2cn(C)cn2)C[C@H]1C | -2 | nt | nt | nt | nt
O=C(C[C@H]1CC[C@H](NC(=O)NC2CCCC2)[C@H](CO)O1)NCc1ccc(F)cc1 | 0 | nt | nt | nt | nt
CN(C)S(=O)(=O)Oc1cccc(C(=O)Nc2ccc(Cl)c(Cl)c2)c1 | nt | 4 | 23 | 0 | -11
Nc1ncnc2[nH]c(=S)[nH]c12 | 15* | -2 | 2 | -3 | 5
O=C(N[C@H]1C[C@@H]2O[C@H](CO)CC[C@@H]2O[C@@H]1CCc1ccc(-c2ccccc2)cc1)c1cnccn1 | 0 | nt | nt | nt | nt
COc1ccc(OC)c(/C=N/NC(=O)c2cc3c(OC)c(OC)ccc3[nH]2)c1 | 0 | 35* | 15 | 1 | -24
CN1[C@H](CO)[C@@H]2c3ccccc3N(C(=O)Nc3ccccc3F)C[C@@H]21 | -2 | nt | nt | nt | nt
O=C(NCC[C@@H]1CC[C@H](NC(=O)c2cccnc2)[C@@H](CO)O1)Nc1ccc(Cl)cc1 | 1 | nt | nt | nt | nt
O=C(CC(=O)NC1CCCCC1)N/N=C/c1cccc2ccccc12 | nt | 31* | 2 | 1 | 5
O=C(C[C@@H]1CC[C@@H](NC(=O)NC2CCCCC2)[C@H](CO)O1)NCc1ccccc1 | -1 | nt | nt | nt | nt
COc1cc(Cn2c3ccc(NC(=O)CC(C)C(F)(F)F)cc3c(=O)n2C)ccc1F (stereo unspecified) | 1 | 4 | 15 | 174* | 0
C[C@H]1CN([C@@H](C)CO)C(=O)c2cc(C3=CCCC3)cnc2O[C@H]1CN(C)C(=O)Cc1ccncc1 | 0 | nt | nt | nt | nt
O=C(C[C@@H]1CC[C@@H]2[C@H](COC[C@H](O)CN2S(=O)(=O)c2cccc(F)c2)O1)NCCCN1CCOCC1 | 0 | nt | nt | nt | nt
SMILES | TcdB inh | GDH-TPI inh | PrPC surface inh | FBA Mtb inh | Y pestis TopoI
C[C@@H]1CN([C@H](C)CO)C(=O)c2cc(NC(=O)Nc3ccccc3)ccc2O[C@@H]1CN(C)S(=O)(=O)c1ccc(F)cc1 | -2 | nt | nt | nt | nt
CO[C@@H](CN(C)S(=O)(=O)c1cccc(Cl)c1)[C@H](C)CN(C(=O)Nc1ccccc1F)[C@@H](C)CO | 0 | nt | nt | nt | nt
COCC(=O)Nc1ccc2c(c1)OC[C@H](C)N(Cc1ccccc1OC)C[C@H](C)[C@@H](OC)CN(C)C2=O | 0 | nt | nt | nt | nt
C[C@@H]1CCCCO[C@@H](CN(C)C(=O)Nc2ccccc2)[C@H](C)CN([C@@H](C)CO)C(=O)c2cc(NS(=O)(=O)c3cccs3)ccc2O1 | 0 | nt | nt | nt | nt
Cc1cc(=O)oc2c(N)c(O)ccc12 | 12* | 21 | -7 | 5 | 3
COc1ccc2c(c1)c1ncn(Cc3ccco3)c(=O)c1n2C | nt | 2 | 7 | 129* | -3
C[C@@H]1CN([C@H](C)CO)C(=O)Cc2cc(NS(C)(=O)=O)ccc2O[C@@H]1CN(C)S(=O)(=O)c1cccs1 | 3 | nt | nt | nt | nt
COc1ccc(OC)c2c1CCC1(C2)NC(=O)NC1=O (stereo unspecified) | -2 | nt | 6 | -2 | nt
COC(=O)CNC(=O)c1ccc(=O)oc1 | nt | 63* | -8 | 9 | -1
C[C@@H]1CCCCO[C@H](CN(C)S(=O)(=O)c2cn(C)cn2)[C@@H](C)CN([C@@H](C)CO)C(=O)c2cc(NC(=O)C3CCCCC3)ccc2O1 | 0 | nt | nt | nt | nt
O=C(CNC(=O)c1ccc2c(c1)OCCO2)N/N=C/c1ccc(O)cc1O | nt | 28 | -3 | 0 | -3
CC1(C)CC(=O)c2cc(OCC(=O)NCCCN3CCN(c4ccccc4F)CC3)ccc2O1 | nt | 13 | -3 | 15 | 33
CCCc1cc(=O)oc2c(C)c(OCC(=O)NCCN3CCOCC3)ccc12 | 1 | 15 | -11 | 16 | 3
Cc1ccc(-c2cn3cccnc3n2)cc1 | 1 | 7 | -15 | + | -10
COc1ccc(S(=O)(=O)N[C@@H]2CC[C@@H](CC(=O)N3CCc4ccccc4C3)O[C@H]2CO)cc1 | -1 | nt | nt | nt | nt
O=C(C[C@H]1CC[C@@H](NC(=O)Nc2ccccc2F)[C@@H](CO)O1)NCc1ccc(Cl)cc1 | 1 | nt | nt | nt | nt
CN1C(=O)CSc2ccc(C(=O)O)cc21 | 1 | 2 | 0 | 5 | 1
O=C(NCc1ccccc1)c1ccc(=O)oc1 | 6 | 104* | -3 | 0 | 0
CCOc1cc(C(=O)NCc2ccc3c(c2)OCO3)cc(OCC)c1OCC | 1 | 9 | -6 | 1 | 2
CCCNC(=O)N1CC2(CN(Cc3cccc(F)c3)C2)c2c([nH]c3cc(OC)ccc23)[C@@H]1CO | 1 | nt | nt | nt | nt
O=C(Nc1ccc(N2CCN(c3ccc(O)cc3)CC2)cc1)Oc1ccccc1 | -1 | 5 | 11 | 2 | -14
O=C(CN1CCCC1)NCC(=O)Nc1ccc(F)cc1 | 1 | 11 | -5 | + | 4
O=C(/C=C/c1ccc(-c2cccc([N+](=O)[O-])c2)o1)N1CCOCC1 | 0 | 38* | -25 | 0 | -3
Cn1c2ccccc2c2nnc(SCC(=O)Nc3cccc(O)c3)nc21 | 1 | 35* | -8 | 1 | -3
CCOC(=O)c1cccc(S(=O)(=O)N(CCO)Cc2cc3cc(OC)c(OC)cc3[nH]c2=O)c1 | nt | 27 | -4 | 1 | 7
COc1ccc(C(=O)COC(=O)CCC(=O)Nc2ccc(C(C)=O)cc2)cc1 | 1 | 7 | -10 | + | -2
CC(C)C#Cc1cnc2c(c1)C(=O)N([C@H](C)CO)C[C@H](C)[C@@H](CN(C)C(=O)c1ccccc1F)O2 | 0 | nt | nt | nt | nt
Cc1noc(C)c1NC(=O)Nc1ccc2c(c1)C(=O)N([C@H](C)CO)C[C@@H](C)[C@H](CN(C)S(=O)(=O)c1ccc(Cl)cc1)OCCCC[C@@H](C)O2 | 1 | nt | nt | nt | nt
Clc1cccc(-c2ccc(/C=N/n3cnnc3)o2)c1 | nt | 50* | -6 | 0 | 7
COC(=O)c1c(C(=O)OC)c2c(-c3ccccc3)cc3cccc1n32 | 1 | 15 | -3 | 121* | 18
